# Experimental data taken from PubChem BioAssay (NCI).
# Compounds without any hit were thinned out: in the full panel of roughly 79,000, 15% have a hit. A number with no mark means an inactive call. Calls of active or inactive are those of the source. Cut-off read from the data, not from the text of the source: active = growth inhibition above about 70%; inactive = the rest.
# Assays:
# [1] = NCI Yeast Anticancer Drug Screen. Data for the rad50 strain (AID 155);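 note: 0% = growth of vehicle-only cultures of the same strain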; details: S. cerevisiae rad50 strain growth inhibition, stronger effect = higher value
# How it was run: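 DNA repair mutant yeast, compound exposure, growth read-out; inhibition is taken relative to vehicle.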
# [2] = NCI Yeast Anticancer Drug Screen. Data for the mec2-1 strain (AID 157); details: S. cerevisiae mec2-1 strain, stronger effect = higher value
# How it was run: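 Each compound was tested on mec2-1 yeast, a strain altered in DNA damage repair or cell cycle control. Growth inhibition is reported relative to vehicle.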
# [3] = NCI Yeast Anticancer Drug Screen. Data for the sgs1 mgt1 strain (AID 161);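 note: 0% = growth of cultures given vehicle only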; details: S. cerevisiae sgs1 mgt1 strain, stronger effect = higher value
# How it was run: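 Genetically altered yeast, compound exposure, growth inhibition relative to vehicle.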
# [4] = NCI Yeast Anticancer Drug Screen. Data for the cln2 rad14 strain (AID 165);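 note: 0% = growth equal to vehicle treated cultures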; details: S. cerevisiae cln2 rad14 strain, stronger effect = higher value
# How it was run: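 Test compounds were added to cln2 rad14 yeast cultures; inhibition of growth was then determined by comparison with vehicle treatment.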
# [5] = NCI Yeast Anticancer Drug Screen. Data for the bub3 strain (AID 167); details: S. cerevisiae bub3 mutant strain, stronger effect = higher value
# How it was run: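 In this screen, a yeast mutant lacking normal mitotic checkpoint function is challenged with compound. Relative growth versus vehicle gives the inhibition value.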
# [6] = NCI Yeast Anticancer Drug Screen. Data for the mlh1 rad18 strain (AID 175); details: S. cerevisiae mlh1 rad18 strain growth inhibition, stronger effect = higher value
# How it was run: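 Inhibition values reflect reduced growth of mutant yeast versus vehicle-treated controls following compound exposure; the mutations affect DNA damage repair.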
# [7] = NCI Yeast Anticancer Drug Screen. Data for the wt1 strain (AID 149);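 note: 0% = growth of vehicle-treated wt1 cultures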; details: S. cerevisiae wt1 strain (SPY 50644) growth inhibition, stronger effect = higher value
# How it was run: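 wt1 strain grown with compound or vehicle; inhibition taken from the growth difference.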
# [8] = NCI Yeast Anticancer Drug Screen. Data for the mgt1 strain (AID 153); details: S. cerevisiae mgt1 mutant growth inhibition, stronger effect = higher value
# How it was run: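 In the mgt1 strain, test compounds were added and growth inhibition was determined relative to vehicle-treated controls.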
# [9] = NCI Yeast Anticancer Drug Screen. Data for the rad14 strain (AID 159);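 note: 0% = growth of vehicle-treated control cultures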; details: S. cerevisiae rad14 strain growth inhibition, stronger effect = higher value
# How it was run: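 DNA repair-defective yeast, compound-exposed; % growth inhibition derived by comparison with vehicle-treated controls.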
# [10] = NCI Yeast Anticancer Drug Screen. Data for the CLN2oe strain (AID 163);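 note: 0% = growth of vehicle-only control cultures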; details: S. cerevisiae CLN2oe strain, stronger effect = higher value
# How it was run: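 First, the altered yeast strain was treated with each compound; second, its growth was measured; finally, inhibition was derived by comparison with vehicle controls.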
# [11] = NCI Yeast Anticancer Drug Screen. Data for the wt2 strain (AID 169);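 note: 0% = growth of vehicle-treated yeast cultures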; details: S. cerevisiae wt2 strain growth inhibition, stronger effect = higher value
# How it was run: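 The panel's yeast strains carry defined changes in DNA repair or cell cycle genes. Each strain is grown with compound, and growth loss is scored relative to vehicle.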
# [12] = NCI Yeast Anticancer Drug Screen. Data for the mlh1 strain (AID 171);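 note: 0% = growth of vehicle-treated control cultures of the same strain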; details: S. cerevisiae mlh1 strain growth inhibition, stronger effect = higher value
# How it was run: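 Inhibition values reflect reduced yeast growth in the presence of compound, referenced to vehicle controls, using a strain chosen for its alteration in DNA repair or cell cycle control.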
# [13] = NCI Yeast Anticancer Drug Screen. Data for the sgs1 strain (AID 173);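 note: 0% = growth of vehicle-only control cultures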; details: S. cerevisiae sgs1 mutant, stronger effect = higher value
# How it was run: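 Vehicle-treated cultures served as reference for growth inhibition of a yeast strain altered in DNA damage repair or cell cycle control after compound exposure.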
# [14] = NCI Yeast Anticancer Drug Screen. Data for the rad18 strain (AID 177); details: S. cerevisiae rad18 mutant growth inhibition, stronger effect = higher value
# How it was run: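 Steps: expose repair-mutant yeast to compound; measure growth; express as inhibition relative to vehicle control.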
# [15] = at 5.0 µM (retest, dose inferred, filed as 0.5)
# [16] = at 50.0 µM (retest, dose inferred, filed as 5.0)
structure (smiles),measurement,setting,value
O=C1C2CCN(CC2)C1CN1CCOCC1 (stereo not given),growth inhibition,[1]; [15],15%
same,growth inhibition,[1]; [16],22%
same,growth inhibition,[1]; at 50.0 µM,88.3% (active)
same,growth inhibition,[2]; [15],22%
same,growth inhibition,[2]; [16],-8%
same,growth inhibition,[2]; at 50.0 µM,90.8% (active)
same,growth inhibition,[3]; [15],3%
same,growth inhibition,[3]; [16],8%
same,growth inhibition,[3]; at 50.0 µM,87.2% (active)
same,growth inhibition,[4]; [15],10%
same,growth inhibition,[4]; [16],11%
same,growth inhibition,[4]; at 50.0 µM,19.2%
same,growth inhibition,[5]; [15],-1%
same,growth inhibition,[5]; [16],2%
same,growth inhibition,[5]; at 50.0 µM,89.1% (active)
same,growth inhibition,[6]; [15],10%
same,growth inhibition,[6]; [16],16%
NC1=NCC(c2ccc(Cl)cc2)O1 (stereo not given),growth inhibition,[7]; at 1.2 µM,-5%
same,growth inhibition,[7]; at 3.7 µM,-4%
same,growth inhibition,[7]; at 11.0 µM,-7%
same,growth inhibition,[7]; at 33.0 µM,-5%
same,growth inhibition,[7]; at 100.0 µM,3%
same,growth inhibition,[8]; at 1.2 µM,-3%
same,growth inhibition,[8]; at 3.7 µM,-4%
same,growth inhibition,[8]; at 11.0 µM,-2%
same,growth inhibition,[8]; at 33.0 µM,5%
same,growth inhibition,[8]; at 100.0 µM,50%
same,growth inhibition,[1]; at 1.2 µM,-1%
same,growth inhibition,[1]; at 3.7 µM,-4%
same,growth inhibition,[1]; [15],-151%
same,growth inhibition,[1]; at 11.0 µM,7%
same,growth inhibition,[1]; at 33.0 µM,11%
same,growth inhibition,[1]; [16],17%
same,growth inhibition,[1]; at 50.0 µM,57.8%
same,growth inhibition,[1]; at 100.0 µM,49%
same,growth inhibition,[2]; at 1.2 µM,1%
same,growth inhibition,[2]; at 3.7 µM,-1%
same,growth inhibition,[2]; [15],-51%
same,growth inhibition,[2]; at 11.0 µM,3%
same,growth inhibition,[2]; at 33.0 µM,1%
same,growth inhibition,[2]; [16],10%
same,growth inhibition,[2]; at 50.0 µM,13.3%
same,growth inhibition,[2]; at 100.0 µM,44%
same,growth inhibition,[9]; at 1.2 µM,-2%
same,growth inhibition,[9]; at 3.7 µM,-3%
same,growth inhibition,[9]; at 11.0 µM,-1%
same,growth inhibition,[9]; at 33.0 µM,2%
same,growth inhibition,[9]; at 100.0 µM,52%
same,growth inhibition,[3]; [15],-62%
same,growth inhibition,[3]; [16],17%
same,growth inhibition,[3]; at 50.0 µM,50.2%
same,growth inhibition,[10]; at 1.2 µM,-2%
same,growth inhibition,[10]; at 3.7 µM,-2%
same,growth inhibition,[10]; at 11.0 µM,3%
same,growth inhibition,[10]; at 33.0 µM,1%
same,growth inhibition,[10]; at 100.0 µM,50%
same,growth inhibition,[4]; [15],-64%
same,growth inhibition,[4]; [16],7%
same,growth inhibition,[4]; at 50.0 µM,31.1%
same,growth inhibition,[5]; at 1.2 µM,-11%
same,growth inhibition,[5]; at 3.7 µM,-9%
same,growth inhibition,[5]; [15],-76%
same,growth inhibition,[5]; at 11.0 µM,-4%
same,growth inhibition,[5]; at 33.0 µM,-6%
same,growth inhibition,[5]; [16],27%
same,growth inhibition,[5]; at 50.0 µM,39.4%
same,growth inhibition,[5]; at 100.0 µM,49%
same,growth inhibition,[11]; at 1.2 µM,-1%
same,growth inhibition,[11]; at 3.7 µM,0%
same,growth inhibition,[11]; at 11.0 µM,0%
same,growth inhibition,[11]; at 33.0 µM,-1%
same,growth inhibition,[11]; at 100.0 µM,47%
same,growth inhibition,[12]; at 1.2 µM,7%
same,growth inhibition,[12]; at 3.7 µM,-5%
same,growth inhibition,[12]; at 11.0 µM,-5%
same,growth inhibition,[12]; at 33.0 µM,-4%
same,growth inhibition,[12]; at 100.0 µM,47%
same,growth inhibition,[13]; at 1.2 µM,0%
same,growth inhibition,[13]; at 3.7 µM,-1%
same,growth inhibition,[13]; at 11.0 µM,-2%
same,growth inhibition,[13]; at 33.0 µM,-2%
same,growth inhibition,[13]; at 100.0 µM,48%
same,growth inhibition,[6]; [15],-135%
same,growth inhibition,[6]; [16],81% (active)
same,growth inhibition,[6]; at 50.0 µM,50.4%
same,growth inhibition,[14]; at 1.2 µM,-4%
same,growth inhibition,[14]; at 3.7 µM,-3%
same,growth inhibition,[14]; at 11.0 µM,-3%
same,growth inhibition,[14]; at 33.0 µM,-3%
same,growth inhibition,[14]; at 100.0 µM,48%
